Test results: PubChem BioAssay

assay: growth of efflux-deficient E. coli DRC39 – strain DRC39, OD650, 24 h, E. coli filamentation inducers, primary screen (AID 1178);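 further: growth measured as culture turbidity by optical density at 650 nm; test concentration not given here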; conditions: E. coli DRC39 acrAB, higher = more signal, called active from +8 up or from −8 down

z-score, inactive:
CC(C)N1C(=O)c2ccccc2[C@](C)(C(=O)NC2CC2)[C@@H]1c1ccc(CO)cc1 0.783
CCCNC(=O)[C@@]1(C)c2ccccc2C(=O)N(Cc2ccc(OC(F)(F)F)cc2)[C@H]1c1ccc(CO)cc1 0.484
C=CCC(OC(C)=O)[C@@H]1[C@@H](N(Cc2ccc(-c3cccc(C(F)(F)F)c3)o2)C(=O)Cc2ccc(OC)cc2)c2cc(OCCCO)ccc2N1C(=O)Cc1ccc(OC)cc1 (stereo not given in full) 1.49
COC(=O)[C@@]1(Cc2ccccc2)[C@H]2c3cc(C(=O)N(C)C)n(Cc4cc(F)c(F)c(F)c4)c3C[C@H]2CN1C(=O)c1ccccc1 0.194
C=C(C)[C@@H]1CC=C(C(O)C2C=CC3C(=O)N(Cc4ccccc4)C(=O)C3N2n2cnnc2)CC1 (stereo not given in full) 0.518

assay: growth of efflux-deficient E. coli DRC39 – strain DRC39, OD650, 48 h, E. coli filamentation inducers, primary screen (AID 1179);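 further: screen aims at cell division blockers that make cells filament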; conditions: E. coli DRC39 delta-acrAB growth, higher = more signal, called active from +8 up or from −8 down

z-score, inactive:
COC(=O)[C@@]1(Cc2ccc(OC)cc2)[C@H]2c3cc(C(=O)N4CCCC4)n(CCc4ccccn4)c3C[C@H]2CN1C(=O)c1ccccc1 -0.912
CC(=O)N1Cc2ccccc2C[C@@]2(N=C(c3ccc(OCCCO)cc3)O[C@H]2c2ccccc2)C1=O 1.4
CC(C)NC(=O)[C@@]1(c2ccc([N+](=O)[O-])cc2)CC(=O)N(C(C)C)[C@@H]1c1ccc(CO)cc1 1.17
CC(C)C(O)C1C=CC2C(=O)N(C)C(=O)C2N1N1CCCCC1 (stereo not given) -0.837
CCCC[C@@H]1C[C@H]1[C@@H](NC(=O)c1ccccc1)c1ccccc1 0.233
CCN(CC)c1ccc(N2CC=CC34O[C@@H]5/C=C\CCCOC(=O)C5[C@H]3C(=O)N(CCCO)[C@@H]4C2=O)cc1 (stereo not given in full) -0.322
COc1ccc(C(O)C2C=CC3C(=O)N(c4ccccc4)C(=O)C3N2Nc2ccccc2)c2ccccc12 (stereo not given) -0.0025
O=[N+]([O-])c1ccc(C[n+]2ccc(CCCO)cc2)o1 -0.841
C[N+](C)(C)CCCCNC(=O)[C@H]1C[C@H]2C(=O)N3CCC[C@H]3C(=O)N2[C@H]1c1ccc(O)cc1 -0.322
COCCOC(=O)N1C(=O)[C@@]2(c3ccccc31)[C@H](C(=O)N1CCCCCCC1)[C@H]1C(=O)O[C@H](c3ccccc3)[C@H](c3ccccc3)N1[C@@H]2c1ccccc1OCCO 0.0795
C=CCC(OC(C)=O)[C@@H]1[C@@H](N(Cc2ccc(-c3ccccc3)cc2)C(=O)c2ccc(C)cc2)c2cc(OCCCO)ccc2N1C(=O)Cc1ccc(OC)cc1 (stereo not given in full) 0.393
COC(=O)[C@@]1(Cc2ccc(OC)cc2)[C@H]2c3cc(C(=O)N4CCCC4)n(C[C@H](O)CO)c3C[C@H]2CN1C(=O)c1ccccc1 0.644
O=C1O[C@H](c2ccccc2)[C@H](c2ccccc2)N2[C@H]1[C@@H](C(=O)NC[C@H](O)c1ccccc1)[C@]1(C(=O)Nc3ccc(C#CC4=CCCCC4)cc31)[C@H]2c1ccc(O)cc1 0.165
COc1ccc([Si](C)(C)[C@@H]2[C@@H](CCO)O[C@]3(C(=O)N(Cc4ccccc4)c4ccc(N(C=O)c5ccccc5)cc43)[C@H]2C)cc1 0.843
COc1cc(NN2C(C(O)c3ccccc3)C=CC3C(=O)N(c4ccccc4)C(=O)C32)cc(OC)c1OC (stereo not given) 0.8
CN(C)CCCCNC(=O)[C@@H]1C[C@@H]2C(=O)N[C@@H](CCCCN)C(=O)N2[C@@H]1c1cccc(OCCO)c1 -1
COc1c(C)cc(-c2cc3c(c(-c4ccccc4)n2)[Si](C(C)C)(C(C)C)O[C@H]3c2ccccc2)cc1C -0.446
[N-]=[N+]=NCc1ccccc1C[C@]1(C(=O)NCc2ccccc2)COC(c2ccc(OCCCO)cc2)=N1 0.376
C=CCOC(=O)[C@@H]1[C@H]2C(=O)O[C@H](c3ccccc3)[C@H](c3ccccc3)N2[C@H](c2ccc(OCCOC(=O)[C@H]3C[C@H]4C(=O)N[C@@H](CCCC[N+](C)(C)C)C(=O)N4[C@H]3c3cccc(OCCO)c3)cc2)[C@@]12C(=O)Nc1ccc(I)cc12 -1.23
O=C1OCC=C[C@H]2OC34C=CCN(c5ccc(Cl)cc5)C(=O)[C@H]3N(CCCO)C(=O)[C@@H]4[C@@H]12 (stereo not given in full) 0.579
O=c1cccc(-c2ccccc2)o1 0.0997
C=C(COC)C(=O)CC[C@H](OC(=O)c1cccnc1)c1ccccc1OCCO -0.285
CCCCCN1CC=CC23O[C@@H]4C=CCCOC(=O)C4[C@H]2C(=O)N(CCCO)[C@@H]3C1=O (stereo not given in full) -0.251
CCN(CC)c1ccc(N2CC=CC34O[C@@H]5C=CCOC(=O)[C@@H]5[C@H]3C(=O)N(CCCCCO)[C@@H]4C2=O)cc1 (stereo not given in full) 0.349
C#C[C@H]1Oc2ccccc2S(=O)(=O)N2CCC[C@@H]12 -0.29
O=C1C2C=CC(C(O)c3ccc(B(O)O)cc3)N(Nc3ccc([N+](=O)[O-])cc3)C2C(=O)N1c1ccccc1 (stereo not given) -0.657
O=C1OCCC/C=C\[C@H]2OC34C=CCN(CCN5CCOCC5)C(=O)[C@H]3N(CCO)C(=O)[C@@H]4C12 (stereo not given in full) -1.09
CC(=O)n1cc(C(O)C2C=CC3C(=O)N(c4ccccc4)C(=O)C3N2Nc2ccc(C#N)cc2)c2ccccc21 (stereo not given) -0.119
COc1ccc(C(=O)Nc2cccc(CN3C(=O)[C@@]4(O[C@@H](CCn5cc([C@H](O)c6ccccc6)nn5)[C@H]([Si](C)(C)c5ccc(OC)cc5)[C@H]4C)c4ccccc43)c2)cc1 -0.237
COC(=O)[C@@]1(Cc2ccc(F)cc2)[C@H]2c3cc(C(=O)N4CCCC4)n(CCc4ccc(OC)c(Br)c4)c3C[C@H]2CN1C(=O)c1ccccc1 0.123
CC(C)N1C(=O)c2ccccc2[C@](C)(C(=O)NC2CC2)[C@@H]1c1ccc(CO)cc1 1.5
CCCNC(=O)[C@@]1(C)c2ccccc2C(=O)N(Cc2ccc(OC(F)(F)F)cc2)[C@H]1c1ccc(CO)cc1 1.28
C=CCC(OC(C)=O)[C@@H]1[C@@H](N(Cc2ccc(-c3cccc(C(F)(F)F)c3)o2)C(=O)Cc2ccc(OC)cc2)c2cc(OCCCO)ccc2N1C(=O)Cc1ccc(OC)cc1 (stereo not given in full) 0.814
COC(=O)[C@@]1(Cc2ccccc2)[C@H]2c3cc(C(=O)N(C)C)n(Cc4cc(F)c(F)c(F)c4)c3C[C@H]2CN1C(=O)c1ccccc1 0.322
C=C(C)[C@@H]1CC=C(C(O)C2C=CC3C(=O)N(Cc4ccccc4)C(=O)C3N2n2cnnc2)CC1 (stereo not given in full) -0.66
